Our source for the inhibition values is PubChem BioAssay.

Calls of active or inactive are those of the source. Cut-off read from the data, not from the text of the source: active = inhibition above about 25%; inactive = the rest.

This experiment is described as follows: repression of VP16-driven luciferase reporter – cell-based, luminescence, high throughput, counter-screen for SRC1 inhibitor project (AID 588824). As to conditions: cell-based VP16 transactivation luciferase luminescence; at 3.6 µM; active compounds read high. A general note: A reporter such as luciferase makes a cellular process visible.
One may read the inhibition as the drop in the measured response relative to a control, in per cent. With `Cc1cccc(C)c1-n1nnnc1C(c1cccs1)N1CCC2(CC1)C(=O)NCN2c1ccccc1` (stereo not given), the inhibition was 4.87% (inactive). The result for `N#Cc1c(Br)n(C2OC(CO)C(O)C2O)c2ncnc(N)c12` (stereo not given) reads 29.9% (active). As for `Cc1ccc2c(C)c3ccc4ccccc4c3c[n+]2c1`, the inhibition is 31.6% (active). Consider `C[C@H]1CCC[C@H](O)CCCCCc2cc(O)cc(O)c2C(=O)O1`, for which the inhibition is 15.5% (inactive). The result for `COc1ccc2c(c1)/C(=C/c1cnc[nH]1)C(=O)N2` reads 19% (inactive); that for `COc1ccc(-n2nnnc2C(c2cccc(OC)c2OC)N2CCC(n3c(=O)[nH]c4ccccc43)CC2)cc1` (stereo not given), 3.33% (inactive). The result for `O=C(c1cn(Cc2ccccc2F)c2ncccc12)C(F)(F)F` reads -0.44% (inactive); that for `CC(C)(C)c1ccc(CSc2cnn(C(C)(C)C)c(=O)c2Cl)cc1`, 44.7% (active).

As to `COc1ccc(-n2nnnc2C(CCSC)N2CCC(n3c(=O)[nH]c4ccccc43)CC2)cc1` (stereo not given), the inhibition was -1.55% (inactive). To `O=Cc1cn(Cc2cccc([N+](=O)[O-])c2)c2ccccc12` belongs 30.7% (active); to `CCN(CC)C(=O)c1ccc(NC(=O)c2ccc(-n3cncn3)c([N+](=O)[O-])c2)cc1`, 5.45% (inactive); to `CCN(CC)C1=NC(=[N+](CC)CC)c2ccccc21`, 31.1% (active). To `O=c1[nH]c2ccccc2n1C1CCN(C(c2cc3ccccc3o2)c2nnnn2-c2ccc3c(c2)OCCO3)CC1` (stereo not given) belongs 8.97% (inactive); to `COc1cc2c(cc1OC)C1C(=O)c3ccc4c(c3OC1CO2)CC(C(C)C)O4` (stereo not given), 41.4% (active). For the molecule `COc1cccc2c1C(=O)c1c(O)c3c(c(O)c1C2=O)CC(O)(C(C)=NO)CC3OC1CC(N)C(O)C(C)O1` (stereo not given), the inhibition was 42.6% (active).
